Several values for one entry are separate records, joined by “and”; a condition that tells them apart may be missing. Identical values can stand only once. Records with an inconclusive call do not appear. More than one record can exist for a structure, and the calls need not agree. Activity calls are given as the source filed them. Unless noted, the call rests on the fitted dose curve; in most records, active means well fitted curve in the direction sought with a large enough effect; inconclusive means small, poorly fitted or top-dose-only effect, or another doubt; inactive means no such curve, though single readings can be large; an effect the other way counts as inactive or inconclusive.

The target of experiment [1] is T1, Hexokinase-4 (Homo sapiens) + Glucokinase regulatory protein (Homo sapiens) (UniProt P35557+Q14397). Nature of the experiment: qHTS assay for inhibitors of recombinant human GCK-GKRP interaction: ADP-Glo assay (AID 743206).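 Further: plate controls were DMSO plus enzyme for no effect and no enzyme for full effect.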 Summed up: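 GST-GCK and FLAG-GKRP (15 nM each in the dispensed mix, with 2 uM S6P) react with 0.4 mM ATP and 5 mM glucose (final) in Hepes pH 7.6 for 60 min at room temperature. ADP is measured by ADP-Glo luminescence.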
T1 sequence (P35557 whole entry, looked up): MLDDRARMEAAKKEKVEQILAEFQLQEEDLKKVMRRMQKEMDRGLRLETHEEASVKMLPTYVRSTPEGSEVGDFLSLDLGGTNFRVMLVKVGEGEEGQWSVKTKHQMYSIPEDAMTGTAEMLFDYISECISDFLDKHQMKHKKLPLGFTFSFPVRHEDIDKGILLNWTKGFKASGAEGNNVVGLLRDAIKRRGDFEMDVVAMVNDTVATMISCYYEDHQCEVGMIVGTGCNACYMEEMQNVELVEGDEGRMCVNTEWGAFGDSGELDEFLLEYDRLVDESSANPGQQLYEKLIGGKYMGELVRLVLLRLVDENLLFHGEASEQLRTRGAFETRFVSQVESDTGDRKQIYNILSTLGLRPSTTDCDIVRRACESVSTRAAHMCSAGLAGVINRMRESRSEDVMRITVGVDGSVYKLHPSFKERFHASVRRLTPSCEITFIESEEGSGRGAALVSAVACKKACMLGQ
T1 sequence (Q14397 whole entry, looked up): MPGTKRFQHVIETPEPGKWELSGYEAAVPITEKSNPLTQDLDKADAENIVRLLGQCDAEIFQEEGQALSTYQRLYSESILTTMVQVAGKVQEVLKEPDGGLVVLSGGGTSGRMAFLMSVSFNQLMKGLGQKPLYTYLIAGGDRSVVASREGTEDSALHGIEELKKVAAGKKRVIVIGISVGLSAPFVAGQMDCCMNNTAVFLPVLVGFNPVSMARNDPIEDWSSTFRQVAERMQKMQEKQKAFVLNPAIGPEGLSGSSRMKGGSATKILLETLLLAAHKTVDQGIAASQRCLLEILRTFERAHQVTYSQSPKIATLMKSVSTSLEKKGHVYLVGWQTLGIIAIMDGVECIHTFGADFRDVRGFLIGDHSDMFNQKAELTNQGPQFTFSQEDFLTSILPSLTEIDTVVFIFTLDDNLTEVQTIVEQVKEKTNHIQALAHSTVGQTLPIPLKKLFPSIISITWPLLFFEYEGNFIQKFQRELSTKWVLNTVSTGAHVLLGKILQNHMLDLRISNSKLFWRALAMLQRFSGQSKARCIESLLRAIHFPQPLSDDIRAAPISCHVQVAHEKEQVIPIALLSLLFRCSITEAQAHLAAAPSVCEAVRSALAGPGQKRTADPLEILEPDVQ
(In qHTS, concentration-response curves come from the screen itself.)

The target of experiment [2] is T1, Hexokinase-4 (Homo sapiens) + Glucokinase regulatory protein (Homo sapiens). Kind of experiment: qHTS assay for inhibitors of recombinant human GCK-GKRP interaction: HTRF assay (AID 743207).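 Further: 0% = DMSO with GCK present and -100% = DMSO wells lacking GCK.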 Summed up: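 HTRF read-out (ex 320 nm; 615/665 nm emission) after 60 min RT equilibration of 5 nM GST-GCK, 5 nM FLAG-GKRP, 2 uM S6P, compound and anti-FLAG/anti-GST detection antibodies; signal normalized between DMSO wells with and without GCK.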

Experiment [3] is described as follows: qHTS Assay for Identifying Gametocytocidal Compounds (AID 743244). Further: potency means the concentration at half of the fitted maximal effect.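 On max response: on the % scale 0 is the no-effect control and ±100 the full control effect; actives lower the fluorescent signal which means gametocytes are killed.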 To be noted: P. falciparum 3D7 stage III-V gametocytes, alamarBlue, 72 h; max response: stronger effect = lower value. Summed up: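 Late gametocytes (III–V), P. falciparum 3D7; 72 h drug, then 24 h alamarBlue; resazurin reduction read by fluorescence.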
A short description of experiment [4]: qHTS assay for cell viability of HEK293 cells (AID 743288). Further: nearly all actives have a fitted effect of over 50% in size. Further: potency means the concentration at half of the fitted maximal effect. On max response: on the % scale 0 is the no-effect control and ±100 the full control effect. As to conditions: ATP luminescence (CellTiter-Glo), 18 h; max response: stronger effect = lower value. Summed up:
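Environmental chemicals tested in qHTS format against parental HEK293 cells; 18 h treatment, 37 C; read-out ATP luminescence (CellTiter-Glo), 30 min RT development.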

A short description of experiment [5]: qHTS assay for cell viability of the p53RE-bla HCT-116 cell line (AID 743292). Further: nearly all actives have a fitted effect of over 55% in size. Further: potency means the concentration at half of the fitted maximal effect. Summed up:
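Luminescent ATP quantitation (CellTiter-Glo) served as the viability read-out; reagent was added after 16 h compound exposure at 37 C and read after 30 min at room temperature. Cells: p53RE-bla HCT-116, 4,000 per well.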

Experiment [6] is described as follows: qHTS profiling of the MIPE4 collection as inhibitors of Plasmodium falciparum (3D7) proliferation (AID 743344; call rule not given here;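 further: scaled between DMSO vehicle wells and 0.29 µM artemisinin as full inhibition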). To be noted: P. falciparum 3D7 in erythrocytes, SYBR Green DNA fluorescence, 72 h; at 28.5 µM (top of the series) unless noted. The essentials: (§1)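 Erythrocytes infected with P. falciparum (0.3% parasitemia, 2.5% hematocrit) incubated with compounds 72 h at 37 C, 5% CO2. Lysis with saponin/Triton buffer containing SYBR Green I, overnight at room temperature in the dark; DNA fluorescence (485/535 nm) normalised to 0.29 uM artemisinin and DMSO.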

Experiment [7] is described as follows: qHTS profiling of the MIPE4 collection as inhibitors of Plasmodium falciparum (DD2) proliferation (AID 743345; call rule not given here). As to conditions: P. falciparum Dd2 in erythrocytes, SYBR Green DNA, 72 h; at 28.5 µM (top of the series) unless noted. The essentials:
as §1

Experiment [8] can be described thus: qHTS profiling of the MIPE4 collection as inhibitors of Plasmodium falciparum (DD2) proliferation (Rep 2) (AID 743346; call rule not given here). To be noted: P. falciparum Dd2 in erythrocytes, SYBR Green DNA, 72 h; at 28.5 µM (top of the series) unless noted. Summed up:
as §1

Experiment [9] is described as follows: qHTS profiling of the MIPE4 collection as inhibitors of Plasmodium falciparum (HB3) proliferation (AID 743347; call rule not given here;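 further: plate controls were DMSO vehicle wells for no effect and artemisinin wells for full effect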). To be noted: P. falciparum HB3 in erythrocytes, SYBR Green DNA, 72 h; at 28.5 µM (top of the series) unless noted. Summed up: as §1
The nature of experiment [10]: High-throughput drug toxicity screening in the BPDCN cell line Gen2.2 (AID 1224824; call rule not given here;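 further: cells exposed to compounds for 48 h before reading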). To be noted: Gen2.2 BPDCN cells; at 45.8 µM (top of the series) unless noted. Summed up: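 CellTiter-Glo luminescence after 48 h compound exposure of Gen2.2 cells; percent activity set with DMSO as 100% and bortezomib (9.2 uM final) as 0%. Cells seeded at 500 per well, RPMI + 10% FBS, 37 °C.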

Experiment [11] in a line: High-throughput drug toxicity screening in the BPDCN cell line Cal-1 (AID 1224825; call rule not given here). As to conditions: Cal-1 BPDCN cell viability, qHTS; at 45.8 µM (top of the series) unless noted. Summed up: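 Cal-1 cells, 500 per well in phenol-red-free RPMI with 10% FBS, exposed to compounds for 48 hours at 37C, 5% CO2. Viability read by CellTiter-Glo luminescence; percent activity normalized to DMSO (100%) and 9.2 uM bortezomib final (0%).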

Experiment [12] can be described thus: qHTS assay for measurement of the activity of small molecule inhibitors on Zika virus induced Caspase-3 activity in human iPSC derived neural progenitor cells (hNPCs) (AID 1224857). Further: nearly all actives have a fitted effect of over 65% in size. Further: potency means the concentration at half of the fitted maximal effect. The essentials:
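Caspase-3/7 induction by a 6-hour ZIKV infection was quantified with a luminescent Caspase-Glo 3/7 reagent incubated 30 minutes at room temperature. Compounds were preincubated with hNPCs for 1 hour; inhibition was calculated against uninfected and infected control wells.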

Experiment [13] can be described thus: qHTS Screen of the MIPE 4.0 Collection Against Ewings Sarcoma (RDES) (AID 1259252). Further: nearly all actives have a fitted effect of over 35% in size. Further: potency means the concentration at half of the fitted maximal effect. Summed up: (§2)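 Dose series incubated 48 h with cells in RPMI plus 5% FBS, glutamine and penicillin/streptomycin; cell viability then quantified via CellTiter-Glo.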
Experiment [14] is described as follows: qHTS Screen of the MIPE 4.0 Collection Against Ewings Sarcoma (EW8) (AID 1259255). Further: nearly all actives have a fitted effect of over 35% in size. Further: potency means the concentration at half of the fitted maximal effect.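 On viability: 100% = DMSO-treated cells and 0% = medium-only wells without cells.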 Summed up:
as §2

Experiment [15] in a line: qHTS Screen of the MIPE 4.0 Collection Against Ewings Sarcoma (TC32) (AID 1259256). Further: nearly all actives have a fitted effect of over 45% in size. Further: potency means the concentration at half of the fitted maximal effect. The essentials:
as §2

The nature of experiment [16]: qHTS profiling for inhibitors of Plasmodium falciparum (3D7) proliferation (AID 743322; call rule not given here;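 further: infected erythrocytes exposed to compound for 72 h before lysis; 100% = DMSO vehicle wells and 0% = 0.29 µM artemisinin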). To be noted: P. falciparum 3D7 proliferation, at 28.7 µM (top of the series). The essentials: as §1
Experiment [17] in a line: qHTS profiling for inhibitors of Plasmodium falciparum (DD2) proliferation (AID 743323; call rule not given here). To be noted: at 28.7 µM (top of the series), lower = more inhibition. Summed up:
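Parasite DNA quantified by SYBR Green fluorescence (ex 485, em 535 nm) after saponin/Triton lysis and overnight dark incubation. Cultures: 0.3% parasitemia, 2.5% hematocrit, 72 h, 37 C; data scaled between DMSO and 0.29 uM artemisinin.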

Experiment [18] in a line: qHTS profiling for inhibitors of Plasmodium falciparum (HB3) proliferation (AID 743324).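 Further: 100% = DMSO vehicle wells and 0% = artemisinin-treated control wells.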 As to conditions: Plasmodium falciparum HB3 blood-stage proliferation; at 28.7 µM (top of the series). Summed up: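 P. falciparum HB3 grown in erythrocytes (0.3% parasitemia, 2.5% hematocrit final) with compound for 72 h at 37 C, 5% CO2. Parasite DNA detected by SYBR Green after saponin/triton lysis overnight; normalized to 0.29 uM artemisinin and DMSO.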

Experiment [19] in a line: qHTS assay for measurement of the activity of small molecule inhibitors on Zika virus induced Caspase-3 activity in human astrocytoma cells (AID 1224859).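 Further: plate controls were ZIKV-infected untreated cells for no effect and uninfected cells for full effect.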 The essentials:
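In SNB-19 cells plated at 250 cells/well and grown 16-20 h, compounds were applied 1 h before ZIKV (2 FFU/cell). Six hours later caspase-3/7 luminescence was recorded.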

Experiment [20] in a line: qHTS Screen of the MIPE 4.0 Collection Against Ewings Sarcoma (TC71) (AID 1259253). Further: nearly all actives have a fitted effect of over 40% in size. Further: potency means the concentration at half of the fitted maximal effect. The essentials: as §2

With `CC(C)(Oc1ccc(C2CC2(Cl)Cl)cc1)C(=O)O` (centres undefined), the Potency result in experiment [1], in [2], in experiment [5] and in experiment [12] was “inactive” each time. The max response in experiment [3] is 2.49% (inactive) and 6.24% (inactive); in [4], -8.57% (inactive). This compound also yielded a parasite growth, % of DMSO control in [6] of 107% [at 57.5 µM]. For the same compound, the parasite growth remaining, % of DMSO control (lower = more inhibition) in experiment [7] turned out to be 105% [at 57.5 µM]. For the same compound, the parasite growth, % of control (lower = inhibition) in experiment [8] came to 92.2% [at 57.5 µM]. The growth, % of control in [9] was 81.2% [at 57.5 µM]. The compound further had a cell viability, % of control (lower = more cytotoxic) in experiment [10] of 77.7% [at 92.2 µM]. In experiment [11], the viability (% of control) was 9.42% [at 92.2 µM]. Moreover, the Potency is 8.55 µM (active) in experiment [13], 7.62 µM (active) in experiment [14] and 42.9 µM (active) in experiment [15].
With `CN(C)C(=N)N=C(N)N`, in experiment [3], the max response is 1.21% (inactive) and -1.21% (inactive). Also, the remaining parasite growth % (stronger effect = lower value) in experiment [16] worked out at 104%. The activity, percent of control in [17] was 125%. Also, the remaining proliferation (% of control), lower = more inhibition in [18] came to 102%. The compound also gave a parasite growth, % of DMSO control in experiment [6] of 97.5%. Further, in experiment [7], the parasite growth remaining, % of DMSO control (lower = more inhibition) is 99.4%. Besides, the parasite growth, % of control (lower = inhibition) in experiment [8] worked out at 85.6%. This compound also gave a growth, % of control in [9] of 110%. Besides, in [11], the viability (% of control) is 99.5%. The Potency result in experiment [12], in experiment [19], in experiment [13], in experiment [20], in [14] and in experiment [15] was “inactive” in each case.
`COc1cc2nc(N3CCN(C(=O)c4ccco4)CC3)nc(N)c2cc1OC`: the Potency entry in experiment [2], in [12] and in experiment [19] was “inactive” in each case. The Potency in [3] was 11.2 µM (active); in experiment [14] it was 18.7 µM (active). The parasite growth, % of DMSO control in [6] amounted to 4.68%. In addition, in [7], the parasite growth remaining, % of DMSO control (lower = more inhibition) is 20.6%. Further, in [8], the parasite growth, % of control (lower = inhibition) came out at 8.89%. In experiment [9], this compound gave a growth, % of control of 2.87%. In experiment [11], the viability (% of control) came out at 5.38%.
On to `COc1ccc2c(c1)c(CC(=O)O)c(C)n2C(=O)c1ccc(Cl)cc1`, for which the Potency result in experiment [2], in experiment [5], in experiment [12] and in experiment [14] was “inactive” in each case. The max response in [3] is 2.39% (inactive) and 17.2% (inactive); in [4] it was 11.9% (inactive) and -6.39% (inactive). In experiment [6], the parasite growth, % of DMSO control was 55.7%. In addition, the parasite growth remaining, % of DMSO control (lower = more inhibition) in experiment [7] stood at 103%. For the same compound, the parasite growth, % of control (lower = inhibition) in [8] was found to be 127%. Moreover, the growth, % of control in [9] came out at 83.6%. In addition, the viability (% of control) in experiment [11] worked out at 104%. In experiment [13], the Potency is 14.8 µM (active).
Consider `CCOC(=O)Nc1ccc(NCc2ccc(F)cc2)nc1N`, for which the Potency entry in experiment [2], in [12] and in experiment [19] was “inactive” each time. For the same compound, the viability (% of control) in experiment [11] is 96.5%.
For `CC1COc2c(N3CCN(C)CC3)c(F)cc3c(=O)c(C(=O)O)cn1c23` (centres undefined), the Potency entry in experiment [1], in [2], in [12], in [19], in experiment [14] and in experiment [15] was “inactive” throughout. In experiment [3], the max response is 18.2% (inactive) and 27.4% (inactive). In [6], this compound gave a parasite growth, % of DMSO control of 59.3%. For the same compound, in experiment [7], the parasite growth remaining, % of DMSO control (lower = more inhibition) was found to be 84.7%. In addition, the parasite growth, % of control (lower = inhibition) in [8] was determined as 76.4%. Further, in experiment [9], the growth, % of control came out at 76.3%. Further, the viability (% of control) in experiment [11] worked out at 42.1%.
Turning to `CN(Cc1cnc2nc(N)nc(N)c2n1)c1ccc(C(=O)N[C@@H](CCC(=O)O)C(=O)O)cc1`, the Potency result in [1], in experiment [2] and in experiment [12] was “inactive” in each case. Moreover, the max response in experiment [3] is -2.41% (inactive) and 9.8% (inactive). Also, the Potency in experiment [5] was 0.282 µM (active); in experiment [13] it was 0.0332 µM (active); in experiment [20], 0.0148 µM (active); in [14], 0.0264 µM (active); in experiment [15], 0.0372 µM (active). This compound gave a parasite growth, % of DMSO control in experiment [6] of 8.82%. Further, the parasite growth remaining, % of DMSO control (lower = more inhibition) in [7] is 7.1%. In experiment [8], the parasite growth, % of control (lower = inhibition) turned out to be 8.39%. Also, the growth, % of control in experiment [9] stood at 19.5%. For the same compound, the viability (% of control) in experiment [11] is 9.1%.
As for `O=C(Nc1ccc([N+](=O)[O-])cc1Cl)c1cc(Cl)ccc1O`, the Potency result in experiment [2] was “inactive”. Moreover, the Potency was 7.08 µM (active) in experiment [4]; “inactive and 1.05 µM (active)” in experiment [12]; 16.6 µM (active) in experiment [13]; 1.32 µM (active) in experiment [20]; 16.6 µM (active) in experiment [14]; 1.32 µM (active) in experiment [15]. This compound displayed a parasite growth, % of DMSO control in experiment [6] of 5.14%. For the same compound, the parasite growth remaining, % of DMSO control (lower = more inhibition) in experiment [7] came to 6.45%. Further, in [8], the parasite growth, % of control (lower = inhibition) amounted to 6.93%. This compound yielded a growth, % of control in experiment [9] of 3.45%. For the same compound, the viability (% of control) in experiment [11] was determined as 20.3%.

The values are drawn from PubChem BioAssay (NCATS).
